Gal4-VP16 FLuc: counter-screen for ROR gamma inhibitors: Gal4-VP16 reporter; hit rate 3.5% among 310,000; Drosophila S2 Gal4-VP16 UAS-luciferase, luminescence, 20 h; Potency, µM (titrated, usually from 53.6 µM), inactives show at the highest dose activity, negative = inhibition, hits mostly inhibitors;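 note: Gal4-VP16 expression switched on by copper sulfate through the metallothionein promoter; potency is the fitted concentration of half-maximal effect; % is set by controls: 0 for no effect and ±100 for the full control effect; nearly all actives have a fitted effect of over 50% in size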
SW480 rereplic: inducers of DNA re-replication in SW480 colon cancer cells. AID 624297. SW480 DNA re-replication, Hoechst DNA content imaging, 48 h. hit rate 1.8% among 340,000. Potency, µM (series often up to 46.1 µM), for the others: at the highest dose re-replication activation, most hits filed as activators; note: potency is the fitted concentration of half-maximal effect; % of control where 0% means no effect; nearly all actives have a fitted effect of over 55% in size
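SW480 cells exposed to compounds for 48 hr at 37 C, 5% CO2, then Hoechst-stained 40 min. Nuclear DNA content imaged by fluorescence scanning (405 nm excitation, 500-530 nm emission); re-replication scored as increased high-intensity nuclei.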
RORgamma inh: blocks mouse ROR gamma transcriptional activity | Potency, µM (series often up to 53.6 µM), without a hit: top-dose activity change, negative = inhibition, usual class: inhibitors | hit rate 5.4% among 310,000 | AID 2551 | Drosophila S2 Gal4-RORgamma UAS-luciferase reporter, 20 h | P51450; note: potency is the fitted concentration of half-maximal effect; % is set by controls: 0 for no effect and ±100 for the full control effect; nearly all actives have a fitted effect of over 60% in size
Target sequence (P51450 whole entry, looked up, the tested form may be a part): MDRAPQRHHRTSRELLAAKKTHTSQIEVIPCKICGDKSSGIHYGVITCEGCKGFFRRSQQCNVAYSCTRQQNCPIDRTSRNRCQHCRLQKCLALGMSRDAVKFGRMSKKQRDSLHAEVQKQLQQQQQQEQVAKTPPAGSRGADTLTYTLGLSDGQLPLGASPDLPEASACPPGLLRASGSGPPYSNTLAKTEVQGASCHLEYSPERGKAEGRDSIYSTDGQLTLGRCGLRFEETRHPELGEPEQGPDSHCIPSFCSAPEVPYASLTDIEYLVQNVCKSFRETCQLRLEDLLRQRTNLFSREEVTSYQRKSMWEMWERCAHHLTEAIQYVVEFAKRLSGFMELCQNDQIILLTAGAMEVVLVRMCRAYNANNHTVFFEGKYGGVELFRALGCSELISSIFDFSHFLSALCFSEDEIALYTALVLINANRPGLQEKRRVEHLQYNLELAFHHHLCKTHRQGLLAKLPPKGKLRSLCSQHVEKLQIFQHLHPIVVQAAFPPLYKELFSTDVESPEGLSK
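Drosophila S2 cells stably expressing Gal4-DBD/mouse RORγ fusion under metallothionein promoter plus UAS-luciferase; compound 1 h, then 700 uM CuSO4 induction for 20 h at ambient temperature; inhibition read as reduced luminescence.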
IL1B secr inh: inhibitors of inflammasome signaling (IL-1 beta secretion) | THP-1 LPS/ATP IL-1B secretion, AlphaLISA, 16 h; stronger effect = lower value | AID 743279 | hit rate 4.7% among 360,000 | activity change, % at 57.5 µM; in the data active = activity change below about -50%; inconclusive = mostly about -30% to -49%; note: % is set by controls: 0 for no effect and ±100 for the full control effect
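Secreted IL-1B measured by AlphaLISA bead assay after 16 h compound exposure of THP-1 cells; compounds (final up to 57.5 uM) added 1 h before LPS (250 ng/mL) and ATP (1.25 mM) stimulation; lower signal means less secretion.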
MCF10A rereplic: DNA re-replication induction in MCF 10a cells. AID 624296. hit rate 2.9% among 350,000. MCF 10A DNA re-replication, Hoechst nuclear intensity, 48 h. Potency, µM (top dose mostly 46.1 µM), for the others: top-dose activity, positive = re-replication, actives largely listed as activators; note: potency is the fitted concentration of half-maximal effect; % of control where 0% means no effect; nearly all actives have a fitted effect of over 50% in size
* hit, by the source's call; ? = inconclusive; nt = no result given; [ ] = remark or other dose. Shown are actives, neighbours in structure and some others; about 11% of the full set was active somewhere. Unless noted, calls come from the whole dose curve; as a rule, active = well fitted curve in the direction sought with a large enough effect; inconclusive = small, poorly fitted or top-dose-only effect, or another doubt; inactive = no such curve, though single readings can be large; an effect the other way counts as inactive or inconclusive.

SMILES | Gal4-VP16 FLuc | SW480 rereplic | RORgamma inh | IL1B secr inh | MCF10A rereplic
CCN(CC)P(=O)(Nc1cccc(C(F)(F)F)c1)c1ccc(N(C)C)cc1NC(=O)c1ccco1 (configuration not stated) | -11% | -1% | 41% | ? | 0.82µM*
O=C(O)c1cc(N/N=C/C=C/c2ccccc2)ccc1Cl | 6% | -8% | 35% | 6 | 21µM*
CC(C)(C)OC(=O)NCCCCCNC(=O)c1[nH]cnc1C(=O)N[C@@H](CCCCNC(=O)OC(C)(C)C)C(=O)OC(C)(C)C | ? | ? | ? | -21 | ?
CCNC(=O)C[C@@H]1C=C[C@@H](NS(=O)(=O)c2ccc(F)cc2)[C@@H](CO)O1 | nt | nt | nt | 11 | nt
S=C(NCCCCNC(=S)NCc1ccccc1)NCc1ccccc1 | -16% | -1% | ? | -11 | ?
Cc1ccc(Nc2cc(C)nc(NCc3ccccc3)n2)cc1 | ? | ? | ? | -229* | 18µM*
CN(Cc1cc(=O)n2ccsc2n1)Cc1nc2ccccc2c(=O)[nH]1 | ? | -19% | 7.9µM* | 0 | -2%
CCN(c1ccc(OC)cc1)S(=O)(=O)c1cc(-c2cc(C)no2)ccc1C(C)C | -27% | 1% | 2% | 2 | 10µM*
CN(C)CCN(C(=O)/C=C/c1cccs1)c1nc2c(F)cc(F)cc2s1 | -87% | ? | ? | -97* | ?
O=C(/C=C\c1ccc2c(c1)OCO2)c1ccc(F)cc1 | 2%[10 µM] | nt | 19%[10 µM] | nt | nt
Cc1ccc(S(=O)(=O)CNC(=O)c2ccccc2)cc1 | -21% | 0% | ? | -10 | 1%
C/C(CC(=O)NC12CC3CC(CC(C3)C1)C2)=N\NC(=O)c1cnccn1 | ? | 0% | 13µM* | 26 | 0%
CCn1c(CC(=O)Nc2ccccc2F)nnc1SCC(=O)Nc1nncs1 | ? | -2% | 19% | 10 | -5%
NC(=O)c1ccsc1NC(=O)COC(=O)c1cccnc1Cl | nt | 0% | nt | 2 | -1%
COC(=O)N1CCCCC1c1cc(C(=O)NCc2ccccc2)no1 (configuration not stated) | nt | nt | nt | 22 | nt
O=C(Nc1ccc(-c2csc(Nc3ccccc3)n2)cc1)c1ccccc1 | 8% | ? | 22% | 35 | -25%
Cc1ccc(C)c(OC(=O)C2CSC3(C)CCC(=O)N23)c1C (configuration not stated) | nt | -14% | nt | -21 | 0%
CCn1c(=NC(=O)C2COc3ccccc3O2)sc2c(C)ccc(OC)c21 (configuration not stated) | ? | 31% | 17% | -25 | 16µM*
O=C(CNC1CCCCC1)Nc1cccc([N+](=O)[O-])c1 | nt | -7% | nt | -1 | 4%
COc1ccc(-c2nc3cnc(N4CCNCC4)nc3n(CCc3ccccc3)c2=O)cc1 | -3% | nt | 0% | nt | nt
Cc1c(C(=O)OCCOC(C)C)[nH]c2c1C(=O)CC(c1ccco1)C2 (configuration not stated) | -3% | 1.5µM* | ? | 97 | ?
Cn1nc(-c2ccc(Cl)cc2)c2cc(C(=O)NC3CC3)sc21 | 13µM* | ? | ? | 0 | 6.5µM*
Cc1ccc(NS(=O)(=O)c2cccc(C(=O)NCCc3c[nH]c4ccccc34)c2)c(C)c1 | 22µM* | ? | ? | -78* | ?
S=C1NC2(CCCC2)N=C1c1ccccc1 | -3%[10 µM] | -14% | 5µM* | 13 | -2%
CC(=O)Nc1ccc(C(=O)N2CCCCC2c2cc(C(=O)NCc3cccnc3)no2)cc1 (configuration not stated) | nt | nt | nt | -4 | nt
SMILES | Gal4-VP16 FLuc | SW480 rereplic | RORgamma inh | IL1B secr inh | MCF10A rereplic
CC1CCCC(NC(=O)c2ccc(COc3ccccc3)o2)C1C (configuration not stated) | nt | 4% | nt | -73* | 7%
COc1cc2c(cc1OC)C(c1ccccc1[N+](=O)[O-])=NCC2 | nt | nt | nt | 47 | nt
CCOc1ccc(NC(=S)Nc2cccc3ccccc23)cc1 | 8.9µM* | 0% | 7.9µM* | -6 | 11%
COc1ccc2[nH]c(C(=O)NCCc3ccccc3)cc2c1 | 27% | -9% | 3% | 4 | -4%
OC(C#Cc1ccccn1)c1cccs1 (configuration not stated) | 4.5µM* | ? | 10µM* | -95* | ?
COc1ccc(/C=C2\C(=O)NC(=S)N2C(=O)c2ccc(F)cc2)cc1 | 11µM* | 3% | 8.9µM* | 12 | ?
COc1ccc(NS(=O)(=O)c2cc(NC(=O)c3ccc(Cl)cc3)ccc2N2CCOCC2)cc1 | nt | 1.5µM* | nt | -26 | 2.3µM*
CCOC(=O)C1=C(N)N2C(=O)C(C)SC2=C(C(=O)OCC)C1c1ccc(O)cc1 (configuration not stated) | 7% | 0% | -17% | 34 | 10%
CO/N=C\CC(=O)Nc1ccc(Cl)c(Cl)c1 | 3% | 18µM* | 8% | 11 | 16µM*
Cc1[nH]n(-c2ccccc2)c(=O)c1C(=O)c1ccc([N+](=O)[O-])cc1 | -5% | -28% | 36% | 0 | 16%
NNC(=O)c1ccc2nc(-c3ccc(Br)cc3)cn2c1 | ? | ? | 11µM* | -26 | 8%
CC1=NN(C(N)=S)C(=O)C1N=Nc1ccccc1O (configuration not stated) | -28% | 20% | -40% | 25 | -3%
CC(=O)N1CCN(c2ncnc3sc(-c4ccccc4)cc23)CC1 | -4%[10 µM] | -60% | 5% | -8 | 14%
Cc1[nH]nc(SCC(=O)NCc2ccccc2)c1[N+](=O)[O-] | -5% | -4% | -11% | 27 | -7%
CC1CCCN(S(=O)(=O)c2ccc(C(=O)Nc3nnc(-c4ccccc4Cl)o3)cc2)C1 (configuration not stated) | 0.16µM* | ? | 0.1µM* | 17 | ?
CCOC(=O)c1sc(Nc2cccc(Cl)c2)nc1C | -12% | -82% | 0% | -87* | 0%
Cc1cc(/C=C(\C#N)C(=O)N2CCCCC2)cc(C)c1O | ? | ? | -28% | -5 | ?
Cc1ccc(S(=O)(=O)NN=C2CCCc3ccccc32)cc1 | nt | nt | nt | 21 | nt
CC(=O)N1CCC2(CC1)C/C(=N\NC(=S)Nc1ccc(C)cc1)c1cc(O)ccc1O2 | ? | 28% | 10µM* | -29 | 23µM*

Compound activity from PubChem BioAssay.
